Results taken from PubChem BioAssay (NCI).
The panel holds about 83,000 compounds, 20% with a hit somewhere; the sample as a whole holds those more often.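 The endpoint reported here, percent growth, reads 100 for growth as untreated, 0 for no net growth and -100 for all cells dead.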 Calls of active or inactive are those of the source. How the source made its calls: active means growth percent below 10; inactive means the rest.

Assays:
Assay in all cases: NCI-60 one-dose screen, 48 h (100 = growth as untreated, 0 = no growth, -100 = all killed)
Settings in all cases: 10 µM unless noted
DU-145 prostate = test system: DU-145 prostate
K-562 leukemia = test system: K-562 leukemia
MALME-3M melanoma = test system: MALME-3M melanoma
MDA-MB-231 breast = test system: MDA-MB-231 breast
RXF 393 renal = test system: RXF 393 renal
SF-268 CNS = test system: SF-268 CNS
SF-295 CNS = test system: SF-295 CNS
SF-539 CNS = test system: SF-539 CNS
UACC-257 melanoma = test system: UACC-257 melanoma
M14 melanoma = test system: M14 melanoma

Measured: growth

CCn1c(-c2nonc2N)nc2c(C#CC(C)(C)O)ncc(OC[C@H]3CCCNC3)c21
inactive: DU-145 prostate 64.4% | K-562 leukemia 38.8% | MALME-3M melanoma 84.2% | MDA-MB-231 breast 84.2% | SF-268 CNS 81% | SF-295 CNS 41.4% | SF-539 CNS 27.1% | UACC-257 melanoma 130% | M14 melanoma 71%
active: RXF 393 renal 5.93%

COc1ccc(-c2cnc(-c3ccc(Cl)cc3)[nH]2)cc1OC
inactive: DU-145 prostate 78.7% | K-562 leukemia 115% | MALME-3M melanoma 155% | MDA-MB-231 breast 78.6% | RXF 393 renal 91.6% | SF-268 CNS 78% | SF-295 CNS 111% | SF-539 CNS 95.6% | UACC-257 melanoma 119% | M14 melanoma 115%

C/C(=N\NC(=O)Cn1c(-c2ccc(S(C)(=O)=O)cc2)nc2ccccc21)c1ccc(Cl)cc1
inactive: DU-145 prostate 112% | K-562 leukemia 80.7% | MALME-3M melanoma 102% | MDA-MB-231 breast 90.2% | RXF 393 renal 92.2% | SF-268 CNS 91.3% | SF-295 CNS 90% | SF-539 CNS 106% | UACC-257 melanoma 88.8% | M14 melanoma 94%

O=C(Nc1nc2cccc(-c3ccc(CN4CCS(=O)(=O)CC4)cc3)n2n1)C1CC1
inactive: DU-145 prostate 35.4% | K-562 leukemia 36.5% | MALME-3M melanoma 105% | MDA-MB-231 breast 81.8% | RXF 393 renal 50.7% | SF-268 CNS 70.7% | SF-295 CNS 88.8% | SF-539 CNS 79.1% | UACC-257 melanoma 86.2% | M14 melanoma 90.8%

COc1cc(Nc2ncc(F)c(Nc3ccc4c(n3)N(COP(=O)(O)O)C(=O)C(C)(C)O4)n2)cc(OC)c1OC
inactive: DU-145 prostate 30.9% | K-562 leukemia 32.3% | MALME-3M melanoma 53.1% | MDA-MB-231 breast 15.9% | SF-295 CNS 15.5% | UACC-257 melanoma 66.2% | M14 melanoma 39%
active: RXF 393 renal -79.9% | SF-268 CNS 7.3% | SF-539 CNS -70.1%

Cc1cc(-c2cc(O)ccc2Cl)cc2nnc(Nc3ccc(OCCN4CCCC4)cc3)nc12
active: DU-145 prostate -89.4% | K-562 leukemia -63.9% | MALME-3M melanoma -68.4% | MDA-MB-231 breast -80.5% | RXF 393 renal -73.4% | SF-268 CNS -69.8% | SF-295 CNS -76.3% | SF-539 CNS -86.8% | UACC-257 melanoma -75.9% | M14 melanoma -51.8%

Cc1c(NC(=O)OC[C@@H]2COCCN2)cn2ncnc(Nc3ccc4c(cnn4Cc4cccc(F)c4)c3)c12
active: MALME-3M melanoma -27% | MDA-MB-231 breast 1.06% | RXF 393 renal -62.4% | SF-268 CNS -2.37% | SF-539 CNS -52.4% | UACC-257 melanoma -31.3% | M14 melanoma -29.3%
inactive: DU-145 prostate 10.1% | K-562 leukemia 11.5% | SF-295 CNS 14.6%

Cc1cc(Nc2nc(N[C@@H](C)c3ncc(F)cn3)ncc2Cl)n[nH]1
inactive: DU-145 prostate 99.5% | K-562 leukemia 77.6% | MALME-3M melanoma 56.4% | MDA-MB-231 breast 83.8% | RXF 393 renal 24.4% | SF-268 CNS 72% | SF-295 CNS 94.4% | SF-539 CNS 80.8% | UACC-257 melanoma 71.1% | M14 melanoma 58.7%

O=C(Nc1ccc(Nc2ncnc3sc4c(c23)CCOC4)cc1)Nc1ccc(Cl)c(C(F)(F)F)c1
inactive: DU-145 prostate 96.1% | K-562 leukemia 88.5% | MALME-3M melanoma 88.7% | MDA-MB-231 breast 95.2% | RXF 393 renal 98.9% | SF-268 CNS 99.4% | SF-295 CNS 83.1% | SF-539 CNS 63.8% | UACC-257 melanoma 105% | M14 melanoma 77.7%

CCN(CC)CCN1C(=O)c2cccc3c(-c4ccc5c(c4)ncn5C4CCCCC4)ccc(c23)C1=O
active: K-562 leukemia -14.2% | MALME-3M melanoma -74.5% | RXF 393 renal -11.4% | SF-295 CNS -41.7% | SF-539 CNS -76.2% | UACC-257 melanoma -15% | M14 melanoma -62.8%
inactive: DU-145 prostate 28.4% | MDA-MB-231 breast 11.8% | SF-268 CNS 39.9%

C[C@@H](N)c1ccc(C(=O)Nc2ccnc3[nH]ccc23)cc1
active: RXF 393 renal -18%
inactive: DU-145 prostate 52.3% | K-562 leukemia 63.7% | MALME-3M melanoma 75.1% | MDA-MB-231 breast 50% | SF-268 CNS 50.6% | SF-295 CNS 61.5% | SF-539 CNS 11.1% | UACC-257 melanoma 68.9% | M14 melanoma 64.9%

COc1cc(CCc2cc(NC(=O)c3ccc(N4C[C@@H](C)N[C@@H](C)C4)cc3)n[nH]2)cc(OC)c1
active: K-562 leukemia 8.61% | RXF 393 renal -10.1% | UACC-257 melanoma 3.28%
inactive: DU-145 prostate 37.7% | MALME-3M melanoma 26.6% | MDA-MB-231 breast 44.2% | SF-268 CNS 39.4% | SF-295 CNS 62.4% | SF-539 CNS 16.9% | M14 melanoma 18%

O=C1C=CC2(NN=C(c3ccccc3)N2c2ccccc2)c2cccc(O)c21 (stereo not given)
active: UACC-257 melanoma 3.12% | M14 melanoma 8.81%
inactive: DU-145 prostate 35.7% | K-562 leukemia 28.6% | MALME-3M melanoma 11.6% | MDA-MB-231 breast 75.6% | RXF 393 renal 120% | SF-268 CNS 49.4% | SF-295 CNS 17.1% | SF-539 CNS 25.4%

CN(C)C/C=C/C(=O)Nc1cc2c(Nc3ccc(F)c(Cl)c3)ncnc2cc1O[C@H]1CCOC1
inactive: SF-295 CNS 29.8%
active: DU-145 prostate -7.97% | K-562 leukemia 0.783% | MALME-3M melanoma -75.1% | MDA-MB-231 breast -13.7% | RXF 393 renal -22% | SF-268 CNS 6.2% | SF-539 CNS -84.6% | UACC-257 melanoma -70.7% | M14 melanoma -82.8%
